# PubChem BioAssay (Tox21)
# “And” between values parts separate entries of the source, which are not always exact repeats. Equal entries are not always repeated. Inconclusive results are not listed. Where a call stands in place of a potency, no number is given. A structure can be active in one record and inactive in another. The source made the active and inactive calls. Unless noted, calls follow the shape of the dose curve; as a rule, active = well fitted curve in the direction sought with a large enough effect in the repeat runs; inconclusive = weak or mixed curves; inactive = no such curve, though single readings can be large; an effect the other way counts as inactive or inconclusive.
# Experiments:
# [1] = qHTS assay to identify small molecule antagonists of the estrogen receptor alpha (ER-alpha) signaling pathway using the BG1 cell line in the presence of 0.1 nM 17-beta-estradiol - cell viability counter screen (AID 1259241); also: nearly all actives have a fitted effect of over 40% in size
# Method in brief: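 Cytotoxicity counter-screen: live-cell protease activity measured by fluorescence (30 min reagent step) in the same wells. Cells were VM7Luc4E2 with endogenous ER-alpha and ERE-driven luciferase, treated 22 hr at 37C alongside 0.1 nM 17beta-estradiol final.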
# [2] = qHTS assay to identify small molecule antagonists of the androgen receptor (AR) signaling pathway using the MDA cell line in the presence of 0.5 nM R1881 - cell viability counter screen (AID 1259242); also: nearly all actives have a fitted effect of over 45% in size
# Method in brief: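 Live-cell protease fluorescence, CellTiter-Fluor, 30 min at 37C. Cells: MDA-kb2, 3,000/well, preincubated 5 hr. Compounds plus 0.5 nM R1881 final, 16 hr, 37C, 0% CO2.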
# [3] = qHTS assay to identify small molecule phospholipidosis (PLD) inducers (AID 1259344; active = well fitted curve in the direction sought with a large enough effect; an effect the other way counts as inactive or inconclusive)
# Method in brief: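 Read-out is LipidTOX Red fluorescence (ex 595/em 615) imaged in HepG2 cells after 24 h compound exposure at 37 C, with Hoechst nuclear counterstain (ex 352/em 461) allowing per-cell normalisation.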
# [4] = qHTS assay to identify small molecule HDAC inhibitors (AID 1259364); also: potency is read from the fitted curve at half-maximal effect;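 also: wild-type HCT-116 cells with endogenous class I/II HDAC activity; nearly all actives have a fitted effect of over 45% in size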
# Method in brief: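 HCT-116 (wild type), 1,500 cells/well, overnight; compound 2 hr 37C 5% CO2; HDAC-Glo I/II reagent 30 min RT; luminescence readout.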
# [5] = qHTS assay to identify small molecule HDAC inhibitors - cell viability counter screen (AID 1259365); also: series mostly up to about 92 µM; nearly all actives have a fitted effect of over 50% in size
# Method in brief: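 CellTiter-Glo luminescence (30 min, room temperature) reported viability after a 2 h compound exposure at 37 C. Cells: wild-type HCT-116, 1,500 per well, seeded the night before.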
# [6] = qHTS assay to identify small molecule agonists of the sonic hedgehog signaling (Shh) pathway - cell viability counter screen (AID 1259366); also: nearly all actives have a fitted effect of over 50% in size; also: potency is read from the fitted curve at half-maximal effect
# Method in brief: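 Cytotoxicity counter screen: CellTiter-Fluor reagent added after 23 h compound exposure, then 1 h at 37C and fluorescence read. Cells were 3T3 Gli1-Luc, seeded 2,000 per well and dosed 4 h post-plating.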
# [7] = qHTS assay to identify small molecule antagonists of the sonic hedgehog signaling (Shh) pathway - cell viability counter screen (AID 1259367); also: nearly all actives have a fitted effect of over 55% in size; also: potency is read from the fitted curve at half-maximal effect
# Method in brief: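 Fluorescence read-out (CellTiter-Fluor, 1 hr at 37C) taken after 23 hr compound treatment of 3T3 Gli1-Luc cells stimulated with conditioned medium. Cells were seeded at 2,000 per well and pre-incubated 4 hr.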
# [8] = qHTS assay to identify small molecule agonists of the sonic hedgehog signaling (Shh) pathway (AID 1259368; calls by dose curve;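 also: NIH/3T3-derived 3T3Gli1-Luc cells carrying a stable Gli1-driven firefly luciferase reporter; series mostly up to about 92 µM; nearly all actives have a fitted effect of over 15% in size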)
# Method in brief: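 Read-out: firefly luciferase luminescence from a Gli1 response element reporter stably integrated in NIH/3T3-derived 3T3Gli1-Luc cells, measured 30 min at room temperature after reagent addition. Compound exposure lasted 24 hr at 37 C, 5% CO2.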
# [9] = qHTS assay to identify small molecule antagonists of the sonic hedgehog signaling (Shh) pathway (AID 1259369; calls by dose curve; also: nearly all actives have a fitted effect of over 45% in size)
# Method in brief: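 Luminescence readout: firefly Luc under Gli1 response element in 3T3Gli1-Luc cells (NIH/3T3 clone). Antagonist mode, stimulation by conditioned medium; compound exposure 24hr at 37 C, 5% CO2.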
# [10] = target: Estrogen receptor beta (Homo sapiens) (UniProt Q92731); assay: qHTS assay to identify small molecule agonists of the estrogen receptor beta (ER-beta) signaling pathway (AID 1259377; active = well fitted activation curve with a large enough effect in the signal ratio in the repeat runs, not every such curve was filed as active; the % refers to the signal ratio)
# Chain of Estrogen receptor beta (Homo sapiens) (Q92731 whole entry, looked up): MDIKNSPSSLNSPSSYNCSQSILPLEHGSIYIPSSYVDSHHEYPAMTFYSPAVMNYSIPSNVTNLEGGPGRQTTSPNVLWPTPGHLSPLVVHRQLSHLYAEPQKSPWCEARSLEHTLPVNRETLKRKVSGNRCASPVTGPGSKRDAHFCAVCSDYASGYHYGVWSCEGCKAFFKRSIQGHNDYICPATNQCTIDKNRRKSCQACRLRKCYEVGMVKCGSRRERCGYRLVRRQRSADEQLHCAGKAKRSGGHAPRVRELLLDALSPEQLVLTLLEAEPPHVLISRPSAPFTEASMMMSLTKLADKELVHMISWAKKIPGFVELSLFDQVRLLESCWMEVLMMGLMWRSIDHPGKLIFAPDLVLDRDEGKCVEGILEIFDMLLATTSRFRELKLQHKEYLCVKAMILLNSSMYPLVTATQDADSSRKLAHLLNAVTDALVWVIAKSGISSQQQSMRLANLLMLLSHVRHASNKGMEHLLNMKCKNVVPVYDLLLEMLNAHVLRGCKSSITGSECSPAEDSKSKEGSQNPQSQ
# Method in brief: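 Ratiometric beta-lactamase FRET read-out came after 2 h substrate loading at room temperature. It followed 16 h compound treatment at 37C of GripTite HEK293T cells carrying a UAS-bla reporter, plated in 2% charcoal-stripped FBS medium.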
# [11] = qHTS assay to identify small molecule agonists of the androgen receptor (AR) signaling pathway in the presence of an antagonist - cell viability counter screen (AID 1259379); also: nearly all actives have a fitted effect of over 25% in size; also: potency is read from the fitted curve at half-maximal effect
# Method in brief: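 Viability counter screen: CellTiter-Fluor fluorescence, measured in the same wells as the luciferase read-out. MDA-kb2 cells, 3,000/well, with nilutamide at 3.0uM final and compounds at 15 concentrations, 16 hr at 37C, 0% CO2.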
# [12] = qHTS assay to identify small molecule agonists of the estrogen receptor beta (ER-beta) signaling pathway - cell viability counter screen (AID 1259380); also: nearly all actives have a fitted effect of over 30% in size
# Method in brief: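 Luminescence read-out (CellTiter-Glo, 30 min, room temp) taken in the same wells as the beta-lactamase reporter assay; ER-beta-UAS-bla HEK293T cells exposed to DMSO-dissolved compounds for 16 hr at 37C in 2% charcoal-stripped FBS medium.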
# [13] = qHTS assay to identify small molecule antagonists of the estrogen receptor beta (ER-beta) signaling pathway - cell viability counter screen (AID 1259382); also: series mostly up to about 92 µM; nearly all actives have a fitted effect of over 55% in size
# Method in brief: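 Luminescent ATP read-out (CellTiter-Glo, 30 min, RT) taken in the same wells as the bla reporter assay. HEK293T ER-beta-UAS-bla cells in 2% charcoal-stripped FBS were exposed to compounds with 1nM E2 for 16 hr at 37C.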
# [14] = qHTS assay to identify small molecule agonists or antagonists of the thyroid stimulating hormone receptor (TSHR) signaling pathway - wild type cell line counter screen (AID 1259384; calls by dose curve)
# Method in brief: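 Wild-type Hek293 cells, 800/well, 18 h at 37C, then compound with Ro20-1724 for 30 min RT. cAMP by HTRF (cAMP-d2/anti-cAMP cryptate), 1 h RT, fluorescence read. 15 concentrations, triplicates.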
# [15] = target: Thyrotropin receptor (Homo sapiens) (UniProt P16473); assay: qHTS assay to identify small molecule antagonists of the thyroid stimulating hormone receptor (TSHR) signaling pathway (AID 1259385; calls by dose curve; also: nearly all actives have a fitted effect of over 20% in size)
# Chain of Thyrotropin receptor (Homo sapiens) (P16473 whole entry, looked up): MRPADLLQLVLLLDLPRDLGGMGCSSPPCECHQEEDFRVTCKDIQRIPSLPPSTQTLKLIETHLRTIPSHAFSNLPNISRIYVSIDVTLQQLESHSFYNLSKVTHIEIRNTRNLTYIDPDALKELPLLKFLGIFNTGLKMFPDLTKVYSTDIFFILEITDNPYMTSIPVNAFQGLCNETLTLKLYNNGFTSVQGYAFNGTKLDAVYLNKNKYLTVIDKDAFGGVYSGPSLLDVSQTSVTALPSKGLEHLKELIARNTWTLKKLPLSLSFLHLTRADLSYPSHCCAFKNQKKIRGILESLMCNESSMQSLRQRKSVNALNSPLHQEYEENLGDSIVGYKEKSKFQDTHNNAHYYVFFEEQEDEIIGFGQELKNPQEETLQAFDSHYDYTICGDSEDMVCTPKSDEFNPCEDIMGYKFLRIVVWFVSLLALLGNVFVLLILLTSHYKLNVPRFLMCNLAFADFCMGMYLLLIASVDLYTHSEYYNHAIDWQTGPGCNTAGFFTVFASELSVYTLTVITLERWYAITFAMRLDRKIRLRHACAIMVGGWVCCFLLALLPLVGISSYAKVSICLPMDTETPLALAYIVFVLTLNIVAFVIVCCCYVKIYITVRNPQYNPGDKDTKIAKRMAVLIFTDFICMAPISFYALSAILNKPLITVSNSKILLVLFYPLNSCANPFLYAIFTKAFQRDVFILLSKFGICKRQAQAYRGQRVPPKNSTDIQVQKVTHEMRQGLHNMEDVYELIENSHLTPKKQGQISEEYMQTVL
# Method in brief: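 TSHR-HEK293 cells (800/well) plated 18 h, then compounds with Ro20-1724 and TSH at 1.5 ng/mL final, 30 min at room temperature. cAMP quantified by HTRF (cAMP-d2/anti-cAMP-cryptate, 1 h); 15 concentrations in triplicate.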
# [16] = target: Androgen receptor (Homo sapiens) (UniProt P10275); assay: qHTS assay to identify small molecule antagonists of the androgen receptor (AR) signaling pathway using the MDA cell line in the presence of 0.5 nM R1881 (AID 1259243); also: nearly all actives have a fitted effect of over 50% in size
# Chain of Androgen receptor (Homo sapiens) (P10275 whole entry, looked up): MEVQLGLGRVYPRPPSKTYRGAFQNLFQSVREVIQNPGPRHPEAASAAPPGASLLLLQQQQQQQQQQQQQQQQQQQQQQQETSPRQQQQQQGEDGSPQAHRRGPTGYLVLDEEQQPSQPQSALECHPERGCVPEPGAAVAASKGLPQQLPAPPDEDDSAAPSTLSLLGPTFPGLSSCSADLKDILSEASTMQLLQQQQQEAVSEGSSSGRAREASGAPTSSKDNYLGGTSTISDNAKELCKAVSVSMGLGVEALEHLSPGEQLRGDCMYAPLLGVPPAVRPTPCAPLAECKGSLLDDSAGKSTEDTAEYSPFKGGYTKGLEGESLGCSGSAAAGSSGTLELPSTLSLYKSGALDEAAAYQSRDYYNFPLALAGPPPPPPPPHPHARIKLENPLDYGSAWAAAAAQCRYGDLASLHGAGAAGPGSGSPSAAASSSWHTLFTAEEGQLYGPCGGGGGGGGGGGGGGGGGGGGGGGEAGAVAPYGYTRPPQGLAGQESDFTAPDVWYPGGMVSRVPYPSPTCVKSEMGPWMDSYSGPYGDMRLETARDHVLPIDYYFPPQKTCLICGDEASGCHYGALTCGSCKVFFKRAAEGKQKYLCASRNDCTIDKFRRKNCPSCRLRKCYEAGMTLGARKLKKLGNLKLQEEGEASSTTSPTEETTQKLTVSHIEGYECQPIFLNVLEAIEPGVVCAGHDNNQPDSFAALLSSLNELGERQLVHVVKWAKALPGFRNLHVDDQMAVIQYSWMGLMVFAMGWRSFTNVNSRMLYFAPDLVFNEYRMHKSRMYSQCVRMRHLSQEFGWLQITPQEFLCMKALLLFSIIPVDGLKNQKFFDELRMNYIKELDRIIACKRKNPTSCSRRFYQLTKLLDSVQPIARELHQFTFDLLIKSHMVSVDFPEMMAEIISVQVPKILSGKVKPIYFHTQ
# Method in brief: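 MDA-kb2, MMTV-luc (AR/GR elements); 3,000 cells/well; cpd + 0.5 nM R1881 final; 16 hr 37C, 0% CO2; ONE-Glo 30 min RT; luminescence.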
# [17] = target: Estrogen receptor beta (Homo sapiens) (UniProt Q92731); assay: qHTS assay to identify small molecule antagonists of the estrogen receptor beta (ER-beta) signaling pathway (AID 1259378; active = well fitted inhibition curve with a large enough effect in the signal ratio in the repeat runs, not every such curve was filed as active; the % refers to the signal ratio)
# Method in brief: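 ER-beta-UAS-bla HEK293T cells in 2% charcoal-stripped FBS medium treated with compound plus 1nM final 17-beta-estradiol for 16 hr at 37C. Beta-lactamase reporter read by FRET substrate fluorescence after 2 hours at room temperature.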
# [18] = target: Androgen receptor (Homo sapiens) (UniProt P10275); assay: qHTS assay to identify small molecule agonists of the androgen receptor (AR) signaling pathway in the presence of an antagonist (AID 1259381; calls by dose curve; also: nearly all actives have a fitted effect of over 15% in size)
# Method in brief: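 Luciferase read-out (ONE-Glo, 30min room temperature) in MDA-kb2 MMTV-reporter cells; agonist mode run in presence of AR antagonist nilutamide, 3.0uM final. Compounds tested as 15-point series, 16hr exposure at 37C, 0% CO2.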
# [19] = target: Estrogen receptor (Homo sapiens) (UniProt P03372); assay: qHTS assay to identify small molecule agonists of the estrogen receptor alpha (ER-alpha) signaling pathway in the presence of an antagonist (AID 1259383; calls by dose curve; also: nearly all actives have a fitted effect of over 15% in size; also: potency is read from the fitted curve at half-maximal effect; as to activation: top concentration of the series differs between compounds)
# Chain of Estrogen receptor (Homo sapiens) (P03372 whole entry, looked up): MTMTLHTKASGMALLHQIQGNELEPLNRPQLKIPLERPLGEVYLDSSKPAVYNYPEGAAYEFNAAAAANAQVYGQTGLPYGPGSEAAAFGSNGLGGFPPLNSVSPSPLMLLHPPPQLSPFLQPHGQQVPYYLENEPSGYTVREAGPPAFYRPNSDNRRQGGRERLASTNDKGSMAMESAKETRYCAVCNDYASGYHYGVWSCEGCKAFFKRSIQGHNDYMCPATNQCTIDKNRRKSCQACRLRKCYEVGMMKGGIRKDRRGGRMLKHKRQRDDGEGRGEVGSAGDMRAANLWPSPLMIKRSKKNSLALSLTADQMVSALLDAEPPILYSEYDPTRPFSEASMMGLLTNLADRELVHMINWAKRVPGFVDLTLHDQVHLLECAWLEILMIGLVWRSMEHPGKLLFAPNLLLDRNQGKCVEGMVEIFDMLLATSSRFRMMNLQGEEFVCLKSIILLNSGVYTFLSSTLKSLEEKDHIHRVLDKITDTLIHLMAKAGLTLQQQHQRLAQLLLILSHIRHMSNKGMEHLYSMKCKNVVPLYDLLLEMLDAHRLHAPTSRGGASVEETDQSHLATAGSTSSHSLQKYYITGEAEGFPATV
# Method in brief: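 Luciferase luminescence (ONE-Glo, 30min at room temperature) measured in VM7Luc4E2 cells after 22hr compound exposure at 15 concentrations, with 10.0nM ICI-182,780 final present; cells express endogenous ER-alpha and carry four EREs upstream of luciferase.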
# [20] = target: Estrogen receptor (Homo sapiens) (UniProt P03372); assay: qHTS assay to identify small molecule antagonists of the estrogen receptor alpha (ER-alpha) signaling pathway using the BG1 cell line in the presence of 0.1 nM 17-beta-estradiol (AID 1259244); also: nearly all actives have a fitted effect of over 50% in size
# Method in brief: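 Luminescence after ONE-Glo (30 min, room temperature) measured ERE-luciferase activity in VM7Luc4E2 cells treated 22 h with compound and 0.1 nM final 17beta-estradiol as stimulator.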
SMILES,Potency [1],Potency [2],outcome [3],Potency [4],Potency [5],Potency [6],Potency [7],Potency [8],Potency [9],Potency [10],Potency [11],Potency [12],Potency [13],Potency [14],Potency [15],Potency [16],Potency [17],outcome [18],Potency [19],Potency [20]
CC(=O)OC[C@H]1O[C@@](COC(C)=O)(O[C@H]2O[C@H](COC(C)=O)[C@@H](OC(C)=O)[C@H](OC(C)=O)[C@H]2OC(C)=O)[C@@H](OC(C)=O)[C@@H]1OC(C)=O,inactive,inactive,inactive,inactive,inactive,inactive,inactive,inactive,inactive,inactive,inactive,inactive,inactive,inactive,inactive,,,,,
CC(C)(CO)CO,inactive,inactive,,inactive,inactive,inactive,inactive,inactive,inactive,inactive,inactive,inactive,inactive,inactive,inactive,inactive,inactive,inactive,inactive,
N[C@@H](Cc1cc(I)c(Oc2ccc(O)c(I)c2)c(I)c1)C(=O)O,inactive,inactive,inactive,inactive,inactive,inactive,inactive,inactive,,,inactive,,inactive,,inactive,,,,inactive,
Cc1ccc([N+](=O)[O-])cc1N,inactive,inactive,,inactive,,inactive,inactive,inactive,inactive,inactive,inactive,inactive,inactive,inactive,inactive,,inactive,,inactive,inactive
CN1Cc2c(N)cccc2C(c2ccccc2)C1 (stereo not drawn),inactive,inactive,inactive,inactive,,inactive,inactive,inactive,inactive,inactive,inactive,inactive,inactive,inactive,,,inactive,,,
CC(=O)OC/C=C(\C)CCC=C(C)C,inactive,inactive,,inactive,inactive,inactive,inactive,inactive,inactive,,inactive,inactive,inactive,inactive,inactive,,,,inactive,inactive
Cc1ccccc1Cl,inactive,inactive,,inactive,inactive,inactive,inactive,inactive,inactive,,inactive,,inactive,inactive,,inactive,,inactive,inactive,
CCN(CC)CCNC(=O)c1ccc(N)cc1,inactive,inactive,inactive,inactive,,inactive,inactive,inactive,inactive,inactive,inactive,,inactive,inactive,inactive,,,,,
CC1(C)[C@@H](O[C@H]2O[C@H](C(=O)O)[C@@H](O)[C@H](O)[C@H]2O[C@@H]2O[C@H](C(=O)O)[C@@H](O)[C@H](O)[C@H]2O)CC[C@]2(C)[C@H]3C(=O)C=C4[C@@H]5C[C@@](C)(C(=O)O)CC[C@]5(C)CC[C@@]4(C)[C@]3(C)CC[C@@H]12,inactive,inactive,inactive,inactive,inactive,inactive,inactive,inactive,inactive,,inactive,,inactive,inactive,inactive,,,,,
CC(C)c1ccc(C(C)C)cc1,inactive,inactive,,inactive,inactive,inactive,inactive,inactive,inactive,inactive,inactive,inactive,inactive,inactive,,,,,inactive,inactive
CCCCCCC(=O)O,inactive,inactive,,inactive,,inactive,inactive,inactive,inactive,inactive,inactive,inactive,inactive,inactive,inactive,,inactive,,inactive,inactive
Clc1cccc(Cl)c1NC1=NCCN1,inactive,inactive,inactive,inactive,inactive,inactive,inactive,inactive,,,inactive,inactive,inactive,inactive,inactive,,,,,
COc1cc(NC(=O)CC(C)=O)c(OC)cc1Cl,inactive,inactive,,inactive,inactive,inactive,inactive,inactive,inactive,inactive,inactive,inactive,inactive,inactive,inactive,,inactive,,inactive,inactive
CCCCCCCC(=O)O,inactive,inactive,inactive,inactive,inactive,inactive,inactive,inactive,inactive,inactive,inactive,inactive,inactive,,,,,,26.3 µM (active) and inactive,
OC[C@H]1O[C@@H](Oc2ccc(O)cc2)[C@H](O)[C@@H](O)[C@@H]1O,inactive,inactive,inactive,inactive,,inactive,inactive,inactive,,,inactive,inactive,inactive,inactive,inactive,,,,inactive,inactive
CC(=O)C(C)C,inactive,inactive,,inactive,inactive,inactive,inactive,inactive,inactive,inactive,inactive,inactive,inactive,,,,,,inactive,inactive
O=c1c(O)c(-c2ccc(O)c(O)c2)oc2cc(O)cc(O)c12,inactive,inactive,inactive,27.3 µM (active) and 24.5 µM (active) and 11.9 µM (active),inactive,30.9 µM (active),48.6 µM (active) and inactive,inactive,inactive,,48.6 µM (active) and inactive,inactive,inactive,inactive,inactive,,,,24.4 µM (active) and inactive,inactive
C=CC(=O)NCOCCCC,inactive,inactive,,inactive,inactive,inactive,inactive,inactive,,inactive,inactive,inactive,inactive,,,,inactive,,inactive,inactive
